# The panel holds about 79,000 compounds, 15% with a hit somewhere; the sample as a whole holds those more often. Values without a mark were called inactive. Activity calls are given as the source filed them. No stated cut-off is given here; in the data, active means growth inhibition above about 70%; inactive means the rest.
# Columns and labels:
# [1] = NCI Yeast Anticancer Drug Screen. Data for the rad52 strain (AID 147);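 further: 0% = growth of vehicle-treated control cultures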; conditions: S. cerevisiae rad52 mutant growth inhibition, hits give high values
# Summary of the method: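 Here a repair-compromised yeast strain receives each compound; its growth is then quantified and normalised to vehicle-only controls.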
# [2] = NCI Yeast Anticancer Drug Screen. Data for the wt1 strain (AID 149);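 further: 0% = growth of vehicle-treated wt1 cultures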; conditions: S. cerevisiae wt1 strain (SPY 50644) growth inhibition, hits give high values
# Summary of the method: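 Readout: yeast growth inhibition, normalised to vehicle controls, in the wt1 strain exposed to test compounds.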
# [3] = NCI Yeast Anticancer Drug Screen. Data for the rad50EPP+ strain (AID 151);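 further: 0% = growth of vehicle-treated control cultures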; conditions: S. cerevisiae rad50 mutant strain, hits give high values
# Summary of the method: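 Read-out is yeast growth inhibition relative to vehicle; cells used were the rad50EPP+ strain.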
# [4] = NCI Yeast Anticancer Drug Screen. Data for the mgt1 strain (AID 153); conditions: S. cerevisiae mgt1 mutant growth inhibition, hits give high values
# Summary of the method: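 Measured: inhibition of mgt1 yeast growth by compound, normalized to vehicle-treated cultures.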
# [5] = NCI Yeast Anticancer Drug Screen. Data for the rad50 strain (AID 155);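 further: 0% = growth of vehicle-only cultures of the same strain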; conditions: S. cerevisiae rad50 strain growth inhibition, hits give high values
# Summary of the method: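 Compounds were tested on a yeast strain with an engineered DNA damage repair alteration; the reported value is growth inhibition normalised to vehicle treatment.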
# [6] = NCI Yeast Anticancer Drug Screen. Data for the mec2-1 strain (AID 157); conditions: S. cerevisiae mec2-1 strain, hits give high values
# Summary of the method: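 Using mec2-1 yeast: add compound, measure growth, express inhibition versus vehicle-treated cultures.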
# [7] = NCI Yeast Anticancer Drug Screen. Data for the rad14 strain (AID 159);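 further: 0% = growth of vehicle-treated control cultures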; conditions: S. cerevisiae rad14 strain growth inhibition, hits give high values
# Summary of the method: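 Compound-treated yeast with a defined DNA-repair lesion; growth inhibition normalised to vehicle-treated cultures.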
# [8] = NCI Yeast Anticancer Drug Screen. Data for the sgs1 mgt1 strain (AID 161);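 further: 0% = growth of cultures given vehicle only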; conditions: S. cerevisiae sgs1 mgt1 strain, hits give high values
# Summary of the method: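 Percent growth inhibition was derived by comparing compound-exposed mutant yeast with vehicle-exposed cultures. The strain carries alterations in DNA damage repair.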
# [9] = NCI Yeast Anticancer Drug Screen. Data for the CLN2oe strain (AID 163);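 further: 0% = growth of vehicle-only control cultures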; conditions: S. cerevisiae CLN2oe strain, hits give high values
# Summary of the method: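 Whole-cell yeast growth assay. A strain engineered for altered cell-cycle control received compound, and inhibition relative to vehicle-treated cultures was recorded.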
# [10] = NCI Yeast Anticancer Drug Screen. Data for the cln2 rad14 strain (AID 165);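 further: 0% = growth equal to vehicle treated cultures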; conditions: S. cerevisiae cln2 rad14 strain, hits give high values
# Summary of the method: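 Yeast strain cln2 rad14, bearing defects in cell cycle control and DNA repair, serves as the test system; values reflect growth inhibition compared with vehicle.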
# [11] = NCI Yeast Anticancer Drug Screen. Data for the bub3 strain (AID 167); conditions: S. cerevisiae bub3 mutant strain, hits give high values
# Summary of the method: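 Growth of a checkpoint-deficient yeast mutant is measured after compound exposure. Values represent inhibition relative to vehicle.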
# [12] = NCI Yeast Anticancer Drug Screen. Data for the wt2 strain (AID 169);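 further: 0% = growth of vehicle-treated yeast cultures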; conditions: S. cerevisiae wt2 strain growth inhibition, hits give high values
# Summary of the method: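 Treated yeast vs. vehicle-treated yeast: growth inhibition determined.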
# [13] = NCI Yeast Anticancer Drug Screen. Data for the mlh1 strain (AID 171);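 further: 0% = growth of vehicle-treated control cultures of the same strain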; conditions: S. cerevisiae mlh1 strain growth inhibition, hits give high values
# Summary of the method: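 A yeast strain with a defined genetic lesion serves as the test organism. Cultures receive compound or vehicle, and growth is measured.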
# [14] = NCI Yeast Anticancer Drug Screen. Data for the sgs1 strain (AID 173);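 further: 0% = growth of vehicle-only control cultures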; conditions: S. cerevisiae sgs1 mutant, hits give high values
# Summary of the method: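 A genetically defined yeast mutant is incubated with the test compound, and its growth is compared to that of the same strain given vehicle.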
# [15] = NCI Yeast Anticancer Drug Screen. Data for the mlh1 rad18 strain (AID 175); conditions: S. cerevisiae mlh1 rad18 strain growth inhibition, hits give high values
# Summary of the method: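 Steps: expose repair-defective yeast to compound; measure growth; express inhibition against vehicle-treated controls.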
# [16] = NCI Yeast Anticancer Drug Screen. Data for the rad18 strain (AID 177); conditions: S. cerevisiae rad18 mutant growth inhibition, hits give high values
# Summary of the method: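 Measured value is growth inhibition of a yeast strain bearing a DNA repair alteration, referenced to vehicle-treated cells.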
# [17] = at 5.0 µM (retest, dose inferred, filed as 0.5)
# [18] = at 50.0 µM (retest, dose inferred, filed as 5.0)
smiles,measurement,setting,value
COc1ccc2c3c1OC(C)C31CC(=O)CCC1CC2 (stereo unspecified),growth inhibition,[1]; at 1.2 µM,-4%
same,growth inhibition,[1]; at 3.7 µM,-1%
same,growth inhibition,[1]; at 11.0 µM,4%
same,growth inhibition,[1]; at 33.0 µM,2%
same,growth inhibition,[1]; at 100.0 µM,15%
same,growth inhibition,[2]; at 1.2 µM,-3%
same,growth inhibition,[2]; at 3.7 µM,-4%
same,growth inhibition,[2]; at 11.0 µM,-5%
same,growth inhibition,[2]; at 33.0 µM,-5%
same,growth inhibition,[2]; at 100.0 µM,-3%
same,growth inhibition,[3]; at 1.2 µM,-5%
same,growth inhibition,[3]; at 3.7 µM,1%
same,growth inhibition,[3]; at 11.0 µM,6%
same,growth inhibition,[3]; at 33.0 µM,-1%
same,growth inhibition,[3]; at 100.0 µM,4%
same,growth inhibition,[4]; at 1.2 µM,-8%
same,growth inhibition,[4]; at 3.7 µM,-5%
same,growth inhibition,[4]; at 11.0 µM,-4%
same,growth inhibition,[4]; at 33.0 µM,-2%
same,growth inhibition,[4]; at 100.0 µM,-1%
same,growth inhibition,[5]; at 1.2 µM,-2%
same,growth inhibition,[5]; at 3.7 µM,1%
same,growth inhibition,[5]; [17],13%
same,growth inhibition,[5]; at 11.0 µM,3%
same,growth inhibition,[5]; at 33.0 µM,4%
same,growth inhibition,[5]; [18],23%
same,growth inhibition,[5]; at 50.0 µM,7.25%
same,growth inhibition,[5]; at 100.0 µM,13%
same,growth inhibition,[6]; at 1.2 µM,-4%
same,growth inhibition,[6]; at 3.7 µM,-2%
same,growth inhibition,[6]; [17],-15%
same,growth inhibition,[6]; at 11.0 µM,-3%
same,growth inhibition,[6]; at 33.0 µM,-3%
same,growth inhibition,[6]; [18],2%
same,growth inhibition,[6]; at 50.0 µM,14.7%
same,growth inhibition,[6]; at 100.0 µM,-2%
same,growth inhibition,[7]; at 1.2 µM,-2%
same,growth inhibition,[7]; at 3.7 µM,1%
same,growth inhibition,[7]; at 11.0 µM,2%
same,growth inhibition,[7]; at 33.0 µM,1%
same,growth inhibition,[7]; at 100.0 µM,7%
same,growth inhibition,[8]; [17],14%
same,growth inhibition,[8]; [18],25%
same,growth inhibition,[8]; at 50.0 µM,8.45%
same,growth inhibition,[9]; at 1.2 µM,-2%
same,growth inhibition,[9]; at 3.7 µM,-8%
same,growth inhibition,[9]; at 11.0 µM,1%
same,growth inhibition,[9]; at 33.0 µM,-1%
same,growth inhibition,[9]; at 100.0 µM,8%
same,growth inhibition,[10]; [17],14%
same,growth inhibition,[10]; [18],9%
same,growth inhibition,[10]; at 50.0 µM,5.05%
same,growth inhibition,[11]; at 1.2 µM,-5%
same,growth inhibition,[11]; at 3.7 µM,-3%
same,growth inhibition,[11]; [17],8%
same,growth inhibition,[11]; at 11.0 µM,-5%
same,growth inhibition,[11]; at 33.0 µM,0%
same,growth inhibition,[11]; [18],34%
same,growth inhibition,[11]; at 50.0 µM,10.9%
same,growth inhibition,[11]; at 100.0 µM,8%
same,growth inhibition,[12]; at 1.2 µM,-8%
same,growth inhibition,[12]; at 3.7 µM,-9%
same,growth inhibition,[12]; at 11.0 µM,-7%
same,growth inhibition,[12]; at 33.0 µM,-7%
same,growth inhibition,[12]; at 100.0 µM,-11%
same,growth inhibition,[13]; at 1.2 µM,-6%
same,growth inhibition,[13]; at 3.7 µM,-2%
same,growth inhibition,[13]; at 11.0 µM,-3%
same,growth inhibition,[13]; at 33.0 µM,-4%
same,growth inhibition,[13]; at 100.0 µM,1%
same,growth inhibition,[14]; at 1.2 µM,-1%
same,growth inhibition,[14]; at 3.7 µM,-6%
same,growth inhibition,[14]; at 11.0 µM,-8%
same,growth inhibition,[14]; at 33.0 µM,9%
same,growth inhibition,[14]; at 100.0 µM,9%
same,growth inhibition,[15]; [17],12%
same,growth inhibition,[15]; [18],51%
same,growth inhibition,[15]; at 50.0 µM,-0.75%
same,growth inhibition,[16]; at 1.2 µM,-7%
same,growth inhibition,[16]; at 3.7 µM,-1%
same,growth inhibition,[16]; at 11.0 µM,3%
same,growth inhibition,[16]; at 33.0 µM,0%
same,growth inhibition,[16]; at 100.0 µM,25%
COc1ccc(N=c2cc(-c3ccccc3)oc3ccccc23)cc1,growth inhibition,[1]; at 1.2 µM,1%
same,growth inhibition,[1]; at 3.7 µM,2%
same,growth inhibition,[1]; at 11.0 µM,1%
same,growth inhibition,[1]; at 33.0 µM,-1%
same,growth inhibition,[1]; at 100.0 µM,-3%
same,growth inhibition,[2]; at 1.2 µM,0%
same,growth inhibition,[2]; at 3.7 µM,1%
same,growth inhibition,[2]; at 11.0 µM,2%
same,growth inhibition,[2]; at 33.0 µM,1%
same,growth inhibition,[2]; at 100.0 µM,-6%
same,growth inhibition,[3]; at 1.2 µM,-1%
same,growth inhibition,[3]; at 3.7 µM,-3%
same,growth inhibition,[3]; at 11.0 µM,-5%
same,growth inhibition,[3]; at 33.0 µM,-2%
same,growth inhibition,[3]; at 100.0 µM,16%
same,growth inhibition,[4]; at 1.2 µM,0%
same,growth inhibition,[4]; at 3.7 µM,1%
same,growth inhibition,[4]; at 11.0 µM,-2%
same,growth inhibition,[4]; at 33.0 µM,13%
same,growth inhibition,[4]; at 100.0 µM,-6%
same,growth inhibition,[5]; at 1.2 µM,0%
same,growth inhibition,[5]; at 3.7 µM,0%
same,growth inhibition,[5]; [17],11%
same,growth inhibition,[5]; at 11.0 µM,1%
same,growth inhibition,[5]; at 33.0 µM,0%
same,growth inhibition,[5]; [18],3%
same,growth inhibition,[5]; at 50.0 µM,57.5%
same,growth inhibition,[5]; at 100.0 µM,-4%
same,growth inhibition,[6]; at 1.2 µM,-3%
same,growth inhibition,[6]; at 3.7 µM,-2%
same,growth inhibition,[6]; [17],-4%
same,growth inhibition,[6]; at 11.0 µM,-3%
same,growth inhibition,[6]; at 33.0 µM,-4%
same,growth inhibition,[6]; [18],6%
same,growth inhibition,[6]; at 50.0 µM,27.6%
same,growth inhibition,[6]; at 100.0 µM,-7%
same,growth inhibition,[7]; at 1.2 µM,-3%
same,growth inhibition,[7]; at 3.7 µM,-3%
same,growth inhibition,[7]; at 11.0 µM,0%
same,growth inhibition,[7]; at 33.0 µM,-2%
same,growth inhibition,[7]; at 100.0 µM,-5%
same,growth inhibition,[8]; [17],1%
same,growth inhibition,[8]; [18],17%
same,growth inhibition,[8]; at 50.0 µM,87.1% (active)
same,growth inhibition,[9]; at 1.2 µM,-6%
same,growth inhibition,[9]; at 3.7 µM,-1%
same,growth inhibition,[9]; at 11.0 µM,-6%
same,growth inhibition,[9]; at 33.0 µM,-8%
same,growth inhibition,[9]; at 100.0 µM,-10%
same,growth inhibition,[10]; [17],-7%
same,growth inhibition,[10]; [18],-1%
same,growth inhibition,[10]; at 50.0 µM,3.85%
same,growth inhibition,[11]; at 1.2 µM,-3%
same,growth inhibition,[11]; at 3.7 µM,-6%
same,growth inhibition,[11]; [17],-1%
same,growth inhibition,[11]; at 11.0 µM,-1%
same,growth inhibition,[11]; at 33.0 µM,-4%
same,growth inhibition,[11]; [18],-85%
same,growth inhibition,[11]; at 50.0 µM,95.5% (active)
same,growth inhibition,[11]; at 100.0 µM,-1%
same,growth inhibition,[12]; at 1.2 µM,0%
same,growth inhibition,[12]; at 3.7 µM,-2%
same,growth inhibition,[12]; at 11.0 µM,-1%
same,growth inhibition,[12]; at 33.0 µM,-3%
same,growth inhibition,[12]; at 100.0 µM,-6%
same,growth inhibition,[13]; at 1.2 µM,0%
same,growth inhibition,[13]; at 3.7 µM,-1%
same,growth inhibition,[13]; at 11.0 µM,-1%
same,growth inhibition,[13]; at 33.0 µM,-4%
same,growth inhibition,[13]; at 100.0 µM,-5%
same,growth inhibition,[14]; at 1.2 µM,-1%
same,growth inhibition,[14]; at 3.7 µM,1%
same,growth inhibition,[14]; at 11.0 µM,-2%
same,growth inhibition,[14]; at 33.0 µM,-3%
same,growth inhibition,[14]; at 100.0 µM,-4%
same,growth inhibition,[15]; [17],-2%
same,growth inhibition,[15]; [18],26%
same,growth inhibition,[15]; at 50.0 µM,76.2% (active)
same,growth inhibition,[16]; at 1.2 µM,-2%
same,growth inhibition,[16]; at 3.7 µM,0%
same,growth inhibition,[16]; at 11.0 µM,-1%
same,growth inhibition,[16]; at 33.0 µM,-6%
same,growth inhibition,[16]; at 100.0 µM,-8%
